According to PubChem BioAssay:
Values joined by “and” are separate entries in the source; they are usually repeats but may differ in a detail not shown here. Identical values can stand only once. Inconclusive results are not listed. Active and inactive are the calls of the source.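 Rule for the calls, unless noted: active = normalized viability below 100% at a tested concentration; inactive = the rest.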

What was measured:
[1] = growth inhibition of DIPG glioma cells, dose response, cell-based, SU-DIPG-XVII, MIPE5.0, CellTiter-Glo, qHTS (AID 1347060; cut-off not given, nearly all actives have AC50 up to about 26 µM;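 for AC50: cells exposed to compound for 48 hours before viability readout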); settings: SU-DIPG-XVII viability, CellTiter-Glo ATP luminescence
[2] = growth inhibition of DIPG glioma cells, dose response, cell-based, JHH-DIPG-1, MIPE4.0, CellTiter-Glo, qHTS (AID 1347062; cut-off not given, nearly all actives have AC50 up to about 27 µM;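 for AC50: cells exposed to compound for two days before readout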); settings: JHH-DIPG-1 viability, CellTiter-Glo ATP luminescence
[3] = growth inhibition of DIPG glioma cells, dose response, cell-based, SU-DIPG-IV, MIPE4.0, CellTiter-Glo, qHTS (AID 1347063; cut-off not given, nearly all actives have AC50 up to about 30 µM;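 note: compound exposure lasted 48 hours before the viability readout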); settings: SU-DIPG-IV viability, CellTiter-Glo ATP luminescence
[4] = SU-DIPG-VI glioma cell viability, MIPE4.0 library, CellTiter-Glo luminescence, qHTS (AID 1347066; cut-off not given, nearly all actives have AC50 up to about 30 µM;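 note: cells exposed to compound for 48 hours before readout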); settings: CellTiter-Glo ATP luminescence
[5] = viability loss in pontine glioma line – cell-based, SU-DIPG-XXV, MIPE5.0, CellTiter-Glo, qHTS, dose response (AID 1347065; cut-off not given, nearly all actives have AC50 up to about 26 µM;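 note: cells exposed to compound for 48 hours before ATP readout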); settings: CellTiter-Glo ATP luminescence
[6] = JHH-DIPG-1 glioma cell viability, MIPE5.0 library, CellTiter-Glo luminescence, qHTS (AID 1347067; cut-off not given, nearly all actives have AC50 up to about 26 µM;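 note: cells exposed to compound for 48 hours before readout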); settings: JHH-DIPG-1 glioma viability, CellTiter-Glo ATP luminescence
[7] = SU-DIPG-XXV glioma cell viability, MIPE5.0 library, qHTS (AID 1347068; cut-off not given, nearly all actives have IC50 up to about 30 µM;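 for IC50: cells exposed to compound for 48 hours before viability readout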)
[8] = sensitizers of A549 cells to miR-34 induction, primary screen, imaging, A549 dox-inducible miR-34, nuclei and caspase counts (AID 1347080;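 active = compounds whose cell count with miR-34 switched on is under 0.7 times the count with it off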); settings: A549 miR-34 inducible, Hoechst nuclei count, 48 h
[9] = survival rescue of mitochondrial mutant cells in low glucose, primary screen, MELAS cybrids, Rieske KO mouse fibroblasts, CellTiter-Glo (AID 1508586;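 active = mean z-score across replicates of 1.96 or higher in either the MELAS or the Rieske mutant cell line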;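 note: z relative to plate mean and SD of compound and empty wells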)
[10] = modifiers of HSF1 nuclear foci, imaging, Selleck Cancer Library (AID 1347162; in the data active = plate-normalised HSF1 focus index below about 0.46); settings: human cells, at 10 µM; SSMD: measured here: HSF1 foci SSMD mean; cell count: measured here: cell number; plate-normalised HSF1 focus index: stronger effect = lower value
[11] = ovarian cancer cell viability with rucaparib, profiling panel, oncology-focused library, rucaparib conditional (AID 1508598); settings: patient-derived ovarian cancer cells, CellTiter-Glo viability, 144 h, stronger effect = lower value
[12] = stronger effect = lower value, cell number ratio, induced over uninduced
[13] = measured here: relative caspase fold change +Dox/-Dox
[14] = measured here: total cells with miR-34 induction, stronger effect = lower value
[15] = measured here: total cells without miR-34 induction
[16] = MELAS cybrid survival, CellTiter-Glo 48 h, stronger effect = higher value
[17] = Rieske KO mouse fibroblast survival, CellTiter-Glo 72 h
[18] = at 0.000305 µM, OCI-C5x cells, with rucaparib 10 µM, 100% = cells with rucaparib alone
[19] = at 0.000305 µM, OCI-C5x cells, without rucaparib
[20] = at 0.000305 µM, OCI-P5x cells, with rucaparib 20 µM, 100% = cells with rucaparib alone
[21] = at 0.000305 µM, OCI-P5x cells, without rucaparib
[22] = at 0.00122 µM, OCI-C5x cells, with rucaparib 10 µM, 100% = cells with rucaparib alone
[23] = at 0.00122 µM, OCI-C5x cells, without rucaparib
[24] = at 0.00122 µM, OCI-P5x cells, with rucaparib 20 µM, 100% = cells with rucaparib alone
[25] = at 0.00122 µM, OCI-P5x cells, without rucaparib
[26] = at 0.00488 µM, OCI-C5x cells, with rucaparib 10 µM, 100% = cells with rucaparib alone
[27] = at 0.00488 µM, OCI-C5x cells, without rucaparib
[28] = at 0.00488 µM, OCI-P5x cells, with rucaparib 20 µM, 100% = cells with rucaparib alone
[29] = at 0.00488 µM, OCI-P5x cells, without rucaparib
[30] = at 0.0195 µM, OCI-C5x cells, with rucaparib 10 µM, 100% = cells with rucaparib alone
[31] = at 0.0195 µM, OCI-C5x cells, without rucaparib
[32] = at 0.0195 µM, OCI-P5x cells, with rucaparib 20 µM, 100% = cells with rucaparib alone
[33] = at 0.0195 µM, OCI-P5x cells, without rucaparib
[34] = at 0.0781 µM, OCI-C5x cells, with rucaparib 10 µM, 100% = cells with rucaparib alone
[35] = at 0.0781 µM, OCI-C5x cells, without rucaparib
[36] = at 0.0781 µM, OCI-P5x cells, with rucaparib 20 µM, 100% = cells with rucaparib alone
[37] = at 0.0781 µM, OCI-P5x cells, without rucaparib
[38] = at 0.313 µM, OCI-C5x cells, with rucaparib 10 µM, 100% = cells with rucaparib alone
[39] = at 0.313 µM, OCI-C5x cells, without rucaparib
[40] = at 0.313 µM, OCI-P5x cells, with rucaparib 20 µM, 100% = cells with rucaparib alone
[41] = at 0.313 µM, OCI-P5x cells, without rucaparib
[42] = at 1.25 µM, OCI-C5x cells, with rucaparib 10 µM, 100% = cells with rucaparib alone
[43] = at 1.25 µM, OCI-C5x cells, without rucaparib
[44] = at 1.25 µM, OCI-P5x cells, with rucaparib 20 µM, 100% = cells with rucaparib alone
[45] = at 1.25 µM, OCI-P5x cells, without rucaparib
[46] = at 5 µM, OCI-C5x cells, with rucaparib 10 µM, 100% = cells with rucaparib alone
[47] = at 5 µM, OCI-C5x cells, without rucaparib
[48] = at 5 µM, OCI-P5x cells, with rucaparib 20 µM, 100% = cells with rucaparib alone
[49] = at 5 µM, OCI-P5x cells, without rucaparib

COC[C@H](NC(=O)c1cnc(C)s1)C(=O)N[C@@H](COC)C(=O)N[C@@H](Cc1ccccc1)C(=O)[C@@]1(C)CO1
active: AC50 [1] 0.186 µM | AC50 [2] 0.148 µM | AC50 [3] 0.148 µM | AC50 [4] 0.332 µM

CCOC(CN1C(=O)[C@](CC(=O)Nc2ccc(C)cc2)(NC(=O)Nc2ccc(C)cc2)c2ccccc21)OCC
inactive: outcome [2]
active: AC50 [1] 23.5 µM | AC50 [3] 14.8 µM | AC50 [5] 18.6 µM | AC50 [6] 20.9 µM | IC50 [7] 23.5 µM

CCCCCCCCCCCC(CC1OC(=O)C1CCCCCC)OC(=O)C(CC(C)C)NC=O (stereo unspecified)
9250 and 6710: cell count [8, 14]
inactive: outcome [1] | outcome [2] | outcome [3] | outcome [4] | outcome [6] | outcome [7] | fold change [8, 12] 0.897 and 0.881 | z-score [9, 16] 1.14
2.53 and 0.818: fold change [8, 13]
10300 and 7610: cell count [8, 15]
-1.74: z-score [9, 17]

CC(C)C[C@H](NC(=O)CNC(=O)c1cc(Cl)ccc1Cl)B(O)O
active: AC50 [1] 0.166 µM | AC50 [2] 0.166 µM | AC50 [3] 0.118 µM | AC50 [5] 0.0833 µM | AC50 [6] 0.263 µM | IC50 [7] 0.105 µM | viability [11, 32] 96.7% | viability [11, 34] 88.7% | viability [11, 37] 80.5% | viability [11, 38] 30.3% | viability [11, 39] 22.4% | viability [11, 40] 22% | viability [11, 41] 4.33% | viability [11, 42] 7.48% | viability [11, 43] 6.01% | viability [11, 44] 2.76% | viability [11, 45] 1.33% | viability [11, 46] 1.81% | viability [11, 47] 1.62% | viability [11, 48] 1.18% | viability [11, 49] 0.837%
6790: cell count [10]
inactive: plate-normalised HSF1 focus index [10] 0.988 | viability [11, 18] 111% | viability [11, 19] 132% | viability [11, 20] 106% | viability [11, 21] 121% | viability [11, 22] 112% | viability [11, 23] 130% | viability [11, 24] 106% | viability [11, 25] 111% | viability [11, 26] 126% | viability [11, 27] 129% | viability [11, 28] 104% | viability [11, 29] 116% | viability [11, 30] 122% | viability [11, 31] 128% | viability [11, 33] 116% | viability [11, 35] 103% | viability [11, 36] 101%
-0.17: SSMD [10]

CC(C)CC(=O)Nc1n[nH]c2c1CN(C(=O)C1CCN(C)CC1)C2(C)C
7270: cell count [10]
1210: cell count [8, 15]
-0.842: z-score [9, 17]
-5.41: SSMD [10]
inactive: fold change [8, 12] 1.09 | plate-normalised HSF1 focus index [10] 0.661 | viability [11, 18] 123% | viability [11, 19] 128% | viability [11, 20] 101% | viability [11, 21] 115% | viability [11, 22] 108% | viability [11, 23] 125% | viability [11, 24] 101% | viability [11, 25] 118% | viability [11, 26] 120% | viability [11, 27] 128% | viability [11, 29] 112% | viability [11, 30] 120% | viability [11, 31] 130% | viability [11, 34] 112% | viability [11, 35] 134% | viability [11, 36] 107% | viability [11, 37] 122% | viability [11, 38] 109% | viability [11, 39] 118% | viability [11, 42] 109% | viability [11, 43] 113%
1320: cell count [8, 14]
active: AC50 [1] 6.61 µM | AC50 [2] 1.05 µM | AC50 [3] 2.35 µM | AC50 [5] 10.5 µM | AC50 [6] 4.17 µM | IC50 [7] 10.5 µM | z-score [9, 16] 2.08 | viability [11, 28] 95.7% | viability [11, 32] 75.5% | viability [11, 33] 92.9% | viability [11, 40] 99.5% | viability [11, 41] 96% | viability [11, 44] 75.7% | viability [11, 45] 69% | viability [11, 46] 45.8% | viability [11, 47] 69.4% | viability [11, 48] 25.6% | viability [11, 49] 6.68%
0.942: fold change [8, 13]

CC(=O)OCC(=O)[C@@]1(O)[C@H](C)C[C@H]2[C@@H]3C=C(C)C4=Cc5c(cnn5-c5ccccc5)C[C@]4(C)[C@H]3[C@@H](O)C[C@@]21C
inactive: outcome [7]
active: AC50 [1] 20.9 µM | AC50 [2] 9.35 µM | AC50 [3] 5.26 µM | AC50 [5] 23.5 µM | AC50 [4] 26.4 µM

Cc1ccc(S(=O)(=O)OCC(=O)Nc2ccc(C(=O)O)c(O)c2)cc1
inactive: outcome [1] | outcome [2] | outcome [3] | outcome [5] | outcome [4] | outcome [6] | outcome [7] | fold change [8, 12] 0.894 | z-score [9, 16] -0.344
6690: cell count [8, 14]
7480: cell count [8, 15]
0.798: fold change [8, 13]
0.295: z-score [9, 17]

Cn1cncc1[C@@](N)(c1ccc(Cl)cc1)c1ccc2c(c1)c(-c1cccc(Cl)c1)cc(=O)n2C
4640: cell count [10]
-0.393: z-score [9, 17]
5030: cell count [8, 14]
-8.89: SSMD [10]
0.725: fold change [8, 13]
inactive: fold change [8, 12] 1.1 | plate-normalised HSF1 focus index [10] 0.564 | z-score [9, 16] -0.557 | viability [11, 18] 113% | viability [11, 19] 115% | viability [11, 20] 102% | viability [11, 21] 113% | viability [11, 22] 118% | viability [11, 23] 111% | viability [11, 24] 103% | viability [11, 25] 109% | viability [11, 26] 115% | viability [11, 27] 122% | viability [11, 28] 107% | viability [11, 29] 107% | viability [11, 30] 114% | viability [11, 31] 123% | viability [11, 34] 111% | viability [11, 35] 121% | viability [11, 38] 113% | viability [11, 42] 101% | viability [11, 43] 104%
4560: cell count [8, 15]
active: AC50 [1] 33.2 µM | AC50 [2] 23.5 µM | AC50 [3] 8.33 µM | AC50 [5] 16.6 µM | AC50 [4] 18.7 µM | AC50 [6] 18.6 µM | viability [11, 32] 98.9% | viability [11, 33] 85.9% | viability [11, 36] 92.4% | viability [11, 37] 67.4% | viability [11, 39] 99.3% | viability [11, 40] 74.4% | viability [11, 41] 66.7% | viability [11, 44] 23.5% | viability [11, 45] 28.3% | viability [11, 46] 1.75% | viability [11, 47] 5.47% | viability [11, 48] 0.988% | viability [11, 49] 1.42%
